Screening data deposited in PubChem by National Center for Advancing Translational Sciences (NCATS).
HCMV inh: blocks human cytomegalovirus replication; AID 1259415; activity change, negative = inhibition, % at 57.5 µM; HFF cells, HCMV-luciferase reporter, 72 h; active compounds read low; actives 4.5% (n = 410,000); in the data active means activity change below about -60%; inconclusive means no clear call, values can overlap the other calls; inactive means above about -39%
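Two-dose cell screen: HFF monolayers treated with compounds and infected with luciferase-expressing HCMV at 1 PFU/cell, 72 h at 37C, then lysed for luciferase measurement.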
FBPA Giardia inh: inhibitors of Giardia lamblia fructose-1,6-bisphosphate aldolase; A8B2U2; purified Giardia FBPA; Potency, µM (series often up to 59.6 µM), usual class: inhibitors; actives 0.71% (n = 290,000); AID 2451; further: nearly all actives have a fitted effect of over 55% in size
Target sequence (A8B2U2 whole entry, looked up): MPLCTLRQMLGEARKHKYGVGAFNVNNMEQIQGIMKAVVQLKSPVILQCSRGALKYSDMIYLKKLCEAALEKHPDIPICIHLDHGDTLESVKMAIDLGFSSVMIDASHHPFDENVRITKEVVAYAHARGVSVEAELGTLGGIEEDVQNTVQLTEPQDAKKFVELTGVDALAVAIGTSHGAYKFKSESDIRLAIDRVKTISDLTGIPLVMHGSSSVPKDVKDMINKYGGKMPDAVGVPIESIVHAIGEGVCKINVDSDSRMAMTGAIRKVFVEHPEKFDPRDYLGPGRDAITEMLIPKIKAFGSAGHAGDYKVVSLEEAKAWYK
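40 nM FBPA preincubated 10 min at RT with compound (up to 57.5 uM final), then substrate plus GAPDH/TPI/NAD/arsenate coupling and diaphorase/resazurin added. Fluorescence read after 20 min at RT, 525/598 nm.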
Pf growth 48h: inhibits P. falciparum growth in the first generation, 48 h; AID 504832; Potency, µM (top dose mostly 28.7 µM), hits mostly inhibitors; actives 5.9% (n = 310,000); P. falciparum luciferase growth in erythrocytes, 48 h
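Compounds are pin-transferred into medium, infected erythrocytes (2% hematocrit, 0.1% parasitemia final) are added, and plates sit one parasite generation at 37 C in 5% CO2. Detection reagent is then added and luminescence measured.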
Pf growth 96h: inhibits malaria parasite growth, 96 h; P. falciparum luciferase reporter growth, 96 h; actives 6.9% (n = 320,000); Potency, µM (titrated, usually from 28.7 µM), hits mostly inhibitors
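Two parasite generations (96 h, 37 C, 5% CO2) of compound exposure in infected erythrocytes (0.05% parasitemia, 2% hematocrit). Luciferase-reporter P. falciparum; decreased luminescence indicates inhibited growth, aimed at apicoplast-acting delayed death.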
Sm TGR block: blocks Schistosoma mansoni thioredoxin glutathione reductase; Q962Y6; purified TGR, DTNB reduction, TNB absorbance 405 nm; Potency, µM (highest dose often 114 µM), actives largely listed as inhibitors; actives 3% (n = 360,000); AID 485364; further: nearly all actives have a fitted effect of over 60% in size
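First, TGR (20 nM dispensed) and NADPH were mixed with compound. Second, a 15 min room-temperature incubation followed. Third, further NADPH and then DTNB were added to start the reaction. Finally, TNB absorbance was monitored kinetically.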
A number is an active result; n = inactive; u = inconclusive; x = no result shown; + = active, no number; ! = not active in a repeat; [ ] = remark or other dose. The list is not random: actives were taken first. Their share in the collection is about 14%. Unless noted, the call rests on the fitted dose curve; in most records, active means well fitted curve in the direction sought with a large enough effect; inconclusive means small, poorly fitted or top-dose-only effect, or another doubt; inactive means no such curve, though single readings can be large; an effect the other way counts as inactive or inconclusive.

SMILES | HCMV inh | FBPA Giardia inh | Pf growth 48h | Pf growth 96h | Sm TGR block
Cc1ccc2c(c1)c(N=O)c(O)n2Cc1ccc(Cl)cc1 | n | n | 11.7µM | n | x
C=CCNc1c2c(nc3nnnn13)CCCC2 | n | n | n | n | n
CC(C)C(C(=O)Nc1nccs1)c1ccc(Cl)cc1 (stereo not given) | u | n | u | 9.3µM | n
O=C(CCc1ccccc1)Nc1ccc2ccccc2n1 | n | n | n | u | n
COc1ccccc1C(=O)NCCSCc1ccccc1Cl | n | n | 7.4µM | 2.9µM | n
CCOc1ccc(/C=N/Nc2ccc(Cl)nn2)c(O)c1 | -82 | n | 1.3µM | u | n
Cc1ccc(-n2nc3c(N4CCC(C(=O)NCc5cccc(F)c5)CC4)nnc(C)c3c2C)cc1 | x | x | u | 4.15µM | n
COc1ccc(C2C(C#N)=C(C)NC3=C2S(=O)(=O)c2ccccc23)cc1 (stereo not given) | -107.9 | n | u | n | n
CC(C)n1c(=O)c2ccccc2n1Cc1cn(-c2ccccc2)nn1 | n | x | x | x | x
O=[N+]([O-])c1cccc(N=Nc2ccc(O)cc2O)c1 | -79.7 | x | x | x | x
COC(=O)[C@@H]1C[C@H]2CC[C@H](O)C[C@H]2N1Cc1ccccc1OC(=O)c1cccs1 | n | n | 9.3µM | u | u
Cc1ccc(S(=O)(=O)Nc2cc(Cl)c(O)c3ncccc23)cc1 | -98 | n | 7.4µM | n | 16µM
CCC1=C(OC(=O)N(CC)CC)N2C(=O)OC(=NCCOC)[C@]2(Cc2ccccc2)[C@H]2C1=CC[C@H]1C(=O)N(CC(=O)OC)C(=O)[C@H]12 | n | n | 9.3µM | u | n
CN(C)C1CN(Cc2cn(Cc3ccc(F)cc3)nn2)S(=O)(=O)C1 (stereo not given) | n | x | x | x | x
CCc1nnc(SCC(=O)Nc2ccc3c(c2)OCO3)o1 | u | n | n | n | n
Cc1cccn2c(=O)c(/C=C(\C#N)S(=O)(=O)c3ccccc3)c(N3CCN(Cc4ccccc4)CC3)nc12 | n | x | u | 15µM | n
CCc1ccc(N/C(SCc2ccccc2C)=C(/C#N)C(=O)NCc2ccco2)cc1 | n | n | 13µM | n | n
c1ccc(-c2nc(NC3CC3)nc(-n3ccnc3)n2)cc1 | n | n | 13µM | n | n
CCN(CC)S(=O)(=O)c1ccc2c(c1)nc(CCC(=O)OCC(=O)Nc1cc(Cl)cc(Cl)c1)n2C | n | n | n | n | n
CCc1ccc(NC(=O)CSc2nc3ccccc3nc2N2CCCC2)cc1 | n | n | n | 2.62µM | n
COc1ccccc1-c1nnc(-c2ccc(N3CCOCC3)cc2)o1 | n | n | u | 1.7µM | n
CC1(c2ccc3ccccc3c2)NC(=O)N(CC(=O)O)C1=O (stereo not given) | n | n | n | n | n
COc1ccc(-n2nc(C(=O)Nc3ccc(Br)cc3C)c3c4ccccc4n(C)c3c2=O)cc1 | n | x | x | x | n
COc1ccc(S(=O)(=O)NCc2ccco2)cc1-c1nnc2c3ccccc3c(C)nn12 | n | n | 12µM | u | 56µM
Cc1cc(OCCCn2c(CCNC(=O)C3CCCCC3)nc3ccccc32)ccc1Cl | -73 | x | x | x | n
SMILES | HCMV inh | FBPA Giardia inh | Pf growth 48h | Pf growth 96h | Sm TGR block
COC(=O)CN1C(=S)N(c2ccc(OC)cc2)C(=O)/C1=C/c1ccc(OC)cc1 | n | n | 11.7µM | n | n
COc1ccc(C)cc1S(=O)(=O)N(C)CC(=O)NCc1ccco1 | n | n | n | x | 31.6µM
O=C(N/N=C/c1sc(N2CCOCC2)nc1-c1ccccc1)c1cccc(S(=O)(=O)N2CCOCC2)c1 | -99.9 | n | 1.85µM | 2.08µM | n
O=C1CCCN2N=C(SCC(=O)Nc3ccc(OC(F)(F)F)cc3)SC2=N1 | n | n | n | 12µM | n
CC1(c2ccc([N+](=O)[O-])cc2)NC(=O)N(CC(=O)Nc2cccnc2Cl)C1=O (stereo not given) | n | x | n | 12µM | n
CN(C)S(=O)(=O)c1ccc(Cl)c(NC(=O)COC(=O)c2ccc(O)cc2)c1 | n | n | n | n | n
C[C@@H]1CN(CCCn2c3ccccc3c3ccccc32)C[C@H](C)N1 | x | n | 8.49µM | 5.36µM | n
COc1ccc(CCn2c(C)c(C(C)=O)c(C(C)=O)c2C)cc1OC | n | n | n | u | n
COc1cccc(C2(O)C(=O)Nc3ccccc32)c1 (stereo not given) | n | n | n | n | n
O=C(N/N=C/c1cccnc1)c1ccccc1OCc1ccc(Br)cc1 | u | u | 9.28µM | n | n
CC1(C(=O)NS(=O)(=O)c2ccc(F)cc2F)CCN1C(=O)c1ccccc1CCc1ccccc1 (stereo not given) | n | x | x | x | x
Cc1ccc(OCC(=O)Nc2ccc(N3CCN(C(=O)c4ccco4)CC3)cc2)cc1 | u | n | u | 5.22µM | n
C=CCn1c(CSc2nc3ccccc3s2)nnc1SCC(=O)NCc1ccccc1 | n | n | x | 10µM | n
CCOC(=O)C1=C(C)N=C2SCCC(=O)N2C1c1ccc(C(=O)OC)cc1 (stereo not given) | n | n | x | x | n
COc1ccc(Cl)cc1NCC(=O)Nc1ccc(OC)c(S(=O)(=O)N2CCCCC2)c1 | n | x | 9.3µM | u | n
C[C@@H]1COc2cc(NCCO)ccc2S(=O)(=O)N1 | n | x | x | x | x
CC1CCCC(=O)CCC/C=C/c2cc(O)cc(O)c2C(=O)O1 (stereo not given) | x | n | x | x | x
O=C(Nc1ccc([N+](=O)[O-])cc1Cl)c1cccc([N+](=O)[O-])c1 | n | x | x | x | x
CCOC(=O)c1cc(-c2ccc(C)cc2)n(CCCC(=O)Nc2cc(C)ccc2C)c1 | + | x | x | x | n
COc1cc2c(cc1OC)C(C)N(C(=O)CCc1c[nH]c3ccccc13)CC2 (stereo not given) | n | n | n | n | n
COc1cccc(C(C(=O)Nc2ccc(F)cc2)N(C(=O)Cn2nnc3ccccc32)C2CC2)c1 (stereo not given) | n | n | u | 10µM | n
Oc1c(I)cc(I)c2cccnc12 | -100 | n | u | 11µM! | u
COc1ccc(CN(C)S(=O)(=O)c2c(C)noc2C)cc1OC | n | x | n | n | n
Cc1occc1-c1nnc(SCC(=O)NCCc2ccccc2)n1C(C)c1ccccc1 (stereo not given) | n | n | u | 8.28µM | n
CCn1c(C)c(CS(=O)(=O)c2ccccc2)[nH]c1=O | n | n | n | n | 0.028µM
CC(=O)c1c(C)[nH]c(=S)c(C#N)c1-c1ccc(Cl)cc1 | n | n | n | n | n
CC(C)OC(=O)c1ccc(NC(=S)NC(=O)c2cncc(Br)c2)cc1 | u | n | x | u | n
COc1ccc(S(=O)(=O)N2CCOCC2)cc1NC(=O)CSc1nnnn1C1CC1 | -60 | x | n | n | n
